Results reported in PubChem BioAssay.
Where “and” joins values, the source holds several entries; their conditions need not be identical. Equal values may be shown once. Calls of active or inactive are those of the source. Unless noted, how the calls were made is not given here.

Tests used:
[1] = tested on: Wnt5a (protein binding on small-molecule microarray); test: small molecules binding Wnt5a protein – biophysical, small-molecule microarray, 635/667 nm fluorescence, primary screen (AID 1142); conditions: 635 nm fluorescence, higher = more signal;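 further: fluorescence read at 667 nm with signal to noise per printed feature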
[2] = ATP-based viability of Huh7 replicon cells – cell-based, CellTiter-Glo luminescence, basal, 48 h, cytotoxicity control for HCV replication inhibitor project, primary screen (AID 1143); conditions: higher = more signal, called active from +8 up or from −8 down;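 further: Huh7 hepatoma cells carrying a hepatitis C replication reporter with no stimulus; test concentration not given here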
[3] = Pseudomonas biofilm growth suppression – PAO1 strain, BacTiter-Glo luminescence, LB-PBS, primary screen (AID 1144); conditions: P. aeruginosa PAO1 biofilm, 12 h, higher = more signal
[4] = basal CRE-LacZ reporter activity in PC12 – cell-based, unstimulated, primary screen (AID 1145); conditions: no forskolin, luminescence, 4.5 h, higher = more signal, called active from +8 up or from −8 down
[5] = forskolin-driven CRE-LacZ activity in PC12 – cell-based, CRE-LacZ reporter, forskolin-stimulated, primary screen (AID 1146); conditions: luminescence, 4.5 h, higher = more signal, called active from +8 up or from −8 down;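 further: PC12 cells with 6xCRE LacZ reporter stimulated by forskolin 10 µM; beta-galactosidase reporter signal reflecting CREB driven transcription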
[6] = target: Streptavidin (Streptomyces avidinii) (UniProt P22629); test: compounds binding control protein streptavidin – biophysical, small-molecule microarray, 635/667 nm fluorescence, artefact control for SMM compound annotation, primary screen (AID 1147); conditions: higher = more signal;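 further: signal reflects streptavidin binding to arrayed compounds as a control protein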
Streptavidin (Streptomyces avidinii), sequence (P22629 whole entry, looked up): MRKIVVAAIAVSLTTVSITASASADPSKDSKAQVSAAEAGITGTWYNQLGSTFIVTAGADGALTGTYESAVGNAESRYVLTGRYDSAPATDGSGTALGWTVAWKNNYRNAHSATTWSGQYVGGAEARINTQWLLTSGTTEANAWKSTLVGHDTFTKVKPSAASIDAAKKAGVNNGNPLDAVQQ

[7] = probe aInhba binding on compound microarray – biochemical, small-molecule microarray, 635/667 nm fluorescence, primary screen (AID 1148); conditions: higher = more signal;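 further: score merges 667nm spot fluorescence with signal-to-noise for antibody binding to printed compounds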
[8] = target: Torsin-1A (Homo sapiens) (UniProt O14656); test: TOR1A wild-type binding on microarray – cell lysate, small-molecule microarray, lysate, 635/667 nm, primary screen (AID 1149); conditions: COS7 hTOR1A-WT lysate, 635 nm fluorescence, higher = more signal
Torsin-1A (Homo sapiens), sequence (O14656 whole entry, looked up): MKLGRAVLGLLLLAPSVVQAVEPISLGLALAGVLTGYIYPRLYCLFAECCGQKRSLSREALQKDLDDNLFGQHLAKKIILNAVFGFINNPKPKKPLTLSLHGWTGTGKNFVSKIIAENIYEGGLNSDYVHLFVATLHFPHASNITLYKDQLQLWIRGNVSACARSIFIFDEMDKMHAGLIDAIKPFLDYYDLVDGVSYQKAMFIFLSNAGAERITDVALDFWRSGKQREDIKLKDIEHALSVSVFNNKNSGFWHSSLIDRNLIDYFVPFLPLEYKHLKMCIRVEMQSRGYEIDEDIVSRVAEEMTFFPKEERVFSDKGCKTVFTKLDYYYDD

[9] = target: Torsin-1A (Homo sapiens) (UniProt O14656); test: torsin A mutant lysate binding on microarrays – cell lysate, small-molecule microarray, COS7 lysate, 635/667 nm fluorescence, primary screen (AID 1150); conditions: COS7 hTOR1A mutant lysate, 635 nm fluorescence, higher = more signal;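 further: score pools 667 nm emission and signal to noise measuring lysate protein binding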
[10] = tested on: Sonic hedgehog protein (Shh); test: Sonic hedgehog microarray binding compounds – biochemical, small-molecule microarray, 635/667 nm fluorescence, primary screen (AID 1151); conditions: 635 nm fluorescence, higher = more signal;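 further: Shh protein binding to compounds spotted on small-molecule microarray slides; score combines spot fluorescence intensity with signal-to-noise across triplicate slides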
[11] = optical density shifts of acrAB sulA E. coli – strain DRC41, OD650, 48 h, E. coli filamentation inducer project, primary screen (AID 1152); conditions: higher = more signal, called active from +8 up or from −8 down;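 further: E. coli MC1000 strain DRC41 lacking acrAB efflux pump and sulA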
[12] = probe aLefty1 binding on compound microarray – biochemical, small-molecule microarray, 635/667 nm fluorescence, primary screen (AID 1153); conditions: higher = more signal;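 further: score merges spot fluorescence with signal-to-noise ratio from the scanned slide images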
[13] = plasmodial surface anion channel blockers, osmotic lysis – cell-based, P. falciparum Indochina, OD700, 1 h, primary screen (AID 1154); conditions: P. falciparum Indochina infected RBC osmotic lysis, higher = more signal, called active from +8 up or from −8 down
[14] = plasmodial surface anion channel blockers, osmotic lysis – cell-based, P. falciparum Indochina, OD700, 2 h, primary screen (AID 1155);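 further: lysis reports solute entry through the parasite surface anion channel PSAC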; conditions: P. falciparum Indochina infected erythrocytes, higher = more signal, called active from +8 up or from −8 down
[15] = changes in parasitized red cell lysis, either direction – P. falciparum Indochina, OD700, 3 h, PSAC antagonist project, primary screen (AID 1156); conditions: P. falciparum-infected erythrocytes, osmotic lysis, higher = more signal, called active from +8 up or from −8 down
[16] = plasmodial surface anion channel blockers, osmotic lysis – cell-based, P. falciparum Indochina, OD700, 18 h, primary screen (AID 1157); conditions: P. falciparum Indochina infected erythrocytes, osmotic lysis OD700, 18 h; higher = more signal, called active from +8 up or from −8 down
[17] = S6 kinase pathway phospho-S6 level changes – cell-based, A549, cytoblot, luminescence, serum-stimulated, primary screen (AID 1158); conditions: 5 h, higher = more signal;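 further: serum-stimulated A549 lung adenocarcinoma cells; signal is phosphorylated S6 detected by cytoblot immunostaining with HRP secondary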
[18] = target: NADPH oxidase 2 (Homo sapiens) (UniProt P04839); test: compounds shifting NOX2 Amplex Red fluorescence – cell-based, HEK293-NOX2, PMA-stimulated, NOX inhibitor project, primary screen (AID 1159); conditions: 45 min, higher = more signal, called active from +8 up or from −8 down; further: test concentration not given here
NADPH oxidase 2 (Homo sapiens), sequence (P04839 whole entry, looked up): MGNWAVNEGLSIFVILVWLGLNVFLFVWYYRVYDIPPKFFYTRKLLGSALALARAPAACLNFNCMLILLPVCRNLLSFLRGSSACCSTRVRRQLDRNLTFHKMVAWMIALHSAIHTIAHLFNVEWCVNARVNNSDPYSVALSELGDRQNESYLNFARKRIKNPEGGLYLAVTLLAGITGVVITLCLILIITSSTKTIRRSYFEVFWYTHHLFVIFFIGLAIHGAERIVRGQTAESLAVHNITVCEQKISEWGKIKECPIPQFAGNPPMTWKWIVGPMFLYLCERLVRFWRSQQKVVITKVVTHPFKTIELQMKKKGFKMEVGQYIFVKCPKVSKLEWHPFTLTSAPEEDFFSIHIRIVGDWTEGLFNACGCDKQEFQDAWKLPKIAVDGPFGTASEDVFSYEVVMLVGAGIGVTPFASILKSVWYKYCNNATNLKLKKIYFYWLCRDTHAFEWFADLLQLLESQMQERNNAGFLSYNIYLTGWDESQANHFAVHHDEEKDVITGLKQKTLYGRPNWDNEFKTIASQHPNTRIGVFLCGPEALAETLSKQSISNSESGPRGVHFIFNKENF

[19] = target: NADPH oxidase 4 (Homo sapiens) (UniProt Q9NPH5); test: compounds shifting NOX4 Amplex Red fluorescence – cell-based, HEK293-NOX4, tetracycline-induced, NOX inhibitor project, primary screen (AID 1160); conditions: HEK293-NOX4, Amplex Red H2O2 fluorescence, 45 min; higher = more signal, called active from +8 up or from −8 down
NADPH oxidase 4 (Homo sapiens), sequence (Q9NPH5 whole entry, looked up): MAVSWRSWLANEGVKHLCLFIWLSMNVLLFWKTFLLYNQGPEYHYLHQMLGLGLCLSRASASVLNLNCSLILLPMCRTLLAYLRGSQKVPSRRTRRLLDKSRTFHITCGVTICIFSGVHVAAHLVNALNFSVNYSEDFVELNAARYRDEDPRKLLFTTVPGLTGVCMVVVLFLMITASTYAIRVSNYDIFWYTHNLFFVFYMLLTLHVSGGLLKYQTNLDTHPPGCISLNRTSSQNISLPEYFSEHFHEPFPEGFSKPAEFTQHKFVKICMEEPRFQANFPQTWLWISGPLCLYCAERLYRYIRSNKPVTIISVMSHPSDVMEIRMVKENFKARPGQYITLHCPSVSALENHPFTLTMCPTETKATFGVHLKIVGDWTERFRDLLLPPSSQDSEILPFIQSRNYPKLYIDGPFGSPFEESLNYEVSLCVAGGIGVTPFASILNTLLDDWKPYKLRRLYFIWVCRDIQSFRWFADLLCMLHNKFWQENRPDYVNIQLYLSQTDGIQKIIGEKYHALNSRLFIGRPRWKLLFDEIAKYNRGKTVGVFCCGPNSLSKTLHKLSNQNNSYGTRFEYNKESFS

[20] = target: NADPH oxidase 5 (Homo sapiens) (UniProt Q96PH1); test: compounds shifting NOX5 Amplex Red fluorescence – cell-based, HEK293-NOX5, NOX inhibitor project, primary screen (AID 1161); conditions: HEK293-NOX5, ionomycin, 45 min, higher = more signal
NADPH oxidase 5 (Homo sapiens), sequence (Q96PH1 whole entry, looked up): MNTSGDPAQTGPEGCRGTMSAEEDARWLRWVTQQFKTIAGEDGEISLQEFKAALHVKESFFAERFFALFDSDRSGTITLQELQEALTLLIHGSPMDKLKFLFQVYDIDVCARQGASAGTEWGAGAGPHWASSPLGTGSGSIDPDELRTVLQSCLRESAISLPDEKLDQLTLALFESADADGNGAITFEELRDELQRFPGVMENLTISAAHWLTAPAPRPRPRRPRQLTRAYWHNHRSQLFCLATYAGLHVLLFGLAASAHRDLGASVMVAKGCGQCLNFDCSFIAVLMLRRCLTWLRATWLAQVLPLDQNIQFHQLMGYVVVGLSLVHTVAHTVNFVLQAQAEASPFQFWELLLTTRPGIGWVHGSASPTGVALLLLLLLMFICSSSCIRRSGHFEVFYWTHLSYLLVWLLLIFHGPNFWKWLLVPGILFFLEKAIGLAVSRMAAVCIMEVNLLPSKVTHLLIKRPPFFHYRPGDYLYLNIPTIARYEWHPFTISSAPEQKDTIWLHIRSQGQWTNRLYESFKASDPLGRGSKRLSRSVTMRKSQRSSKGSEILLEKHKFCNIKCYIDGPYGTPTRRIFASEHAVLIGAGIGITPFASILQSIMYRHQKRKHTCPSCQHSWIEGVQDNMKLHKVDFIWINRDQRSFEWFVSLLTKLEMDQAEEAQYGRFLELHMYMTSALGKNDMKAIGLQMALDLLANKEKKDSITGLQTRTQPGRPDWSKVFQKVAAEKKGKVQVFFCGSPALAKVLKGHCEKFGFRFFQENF

| SMILES | composite z-score [1] | z-score [2] | z-score [3] | z-score [4] | z-score [5] | composite z-score [6] | composite z-score [7] | composite z-score [8] | composite z-score [9] | composite z-score [10] | z-score [11] | composite z-score [12] | z-score [13] | z-score [14] | z-score [15] | z-score [16] | z-score [17] | z-score [18] | z-score [19] | z-score [20] |
| --- | --- | --- | --- | --- | --- | --- | --- | --- | --- | --- | --- | --- | --- | --- | --- | --- | --- | --- | --- | --- |
| CC(C)OC(=O)C=C1C[C@@H](c2ccccc2)O[C@@H](c2ccccc2)O1 | 0.706 and 0.731 | -1.4 (inactive) and -2.03 (inactive) | -0.804 (inactive) and -1.18 (inactive) | 0.836 (inactive) and -0.0879 (inactive) | -0.127 (inactive) and 3.16 (inactive) | 1.35 and 1.85 | 0.122 and 0.234 | 1.55 and 1.19 | 1.57 and 1.46 | 1.67 and 0.885 | 0.676 (inactive) and 0.585 (inactive) | -0.0984 and 0.149 | 15.2 (active) and 23.2 (active) | 1.94 (inactive) and 5.46 (inactive) | 0.369 (inactive) | 1.03 (inactive) and 1.37 (inactive) | -0.104 and -0.0136 | -0.124 (inactive) and -0.0606 (inactive) | -0.00431 (inactive) and -1.01 (inactive) | -0.39 and -0.392 |
| C=CCN(CCCCC)C(=O)C1N(c2c(Cl)cccc2CO)C(=O)C2C(C(=O)O)C3C=CC21O3 (stereo not given) | -0.65 and -1.3 | 0.0928 (inactive) and -0.313 (inactive) | -0.568 (inactive) and -0.00991 (inactive) | 0.467 (inactive) and 0.199 (inactive) | 0.209 (inactive) and -0.0386 (inactive) | -1.41 | -0.258 and -0.152 | -1.44 and -3.52 | -1.09 and -2.63 | -0.333 and -1.79 | -0.281 (inactive) and -0.118 (inactive) | -0.313 and 0.0547 | 1.02 (inactive) and 0.766 (inactive) | 0.078 (inactive) and 0.573 (inactive) | 0.418 (inactive) and 0.0852 (inactive) | 0.188 (inactive) and -0.058 (inactive) | 0.0308 and 0.765 | 0.871 (inactive) and 0.757 (inactive) | -1.02 (inactive) and -1.22 (inactive) | -0.554 and -0.2 |
| C=C[C@@H](C)[C@@H](O)c1ccc(O)c2ccccc12 | 0.0168 and -0.729 | 0.61 (inactive) and -1.13 (inactive) | -0.647 (inactive) and -0.589 (inactive) | 2.68 (inactive) and -0.3 (inactive) | 3.22 (inactive) and 5.31 (inactive) | -1.28 and -0.645 | -0.304 and -0.278 | -1.2 and -1.52 | -1.14 and -0.798 | -0.103 and 0.297 | -0.433 (inactive) and 0.891 (inactive) | -0.194 and -0.0851 | 0.837 (inactive) and 2.36 (inactive) | -0.0805 (inactive) and 0.389 (inactive) | -0.718 (inactive) and 0.0336 (inactive) | 0.205 (inactive) and 1.19 (inactive) | -0.565 and 0.273 | -5.58 (inactive) and -5.73 (inactive) | -0.616 (inactive) and -1.33 (inactive) | 1.95 and 1.31 |
| C=CCN(CCCCC)C(=O)C(c1cccs1)N(C(=O)/C=C\C(=O)O)c1c(Cl)cccc1CO (stereo not given) | -0.473 and -1.02 | 0.497 (inactive) and 0.165 (inactive) | 0.858 (inactive) and 2.29 (inactive) | 0.605 (inactive) and -0.212 (inactive) | 1.2 (inactive) and 0.266 (inactive) | -1.34 and -1.63 | -0.202 and -0.233 | -2.37 and -3.28 | -0.23 and -2.06 | -1.14 and -0.909 | -0.316 (inactive) and -0.346 (inactive) | 0.0005 and -1.11 | -0.501 (inactive) and 0.334 (inactive) | 0.092 (inactive) and 0.571 (inactive) | -0.0324 (inactive) and -0.0069 (inactive) | 0.257 (inactive) and 0.404 (inactive) | -0.122 and -0.137 | 0.306 (inactive) and 0.277 (inactive) | -0.584 (inactive) and -0.408 (inactive) | 0.212 and 0.29 |
| C#CCN1C(/C=C/c2ccccc2)C(=O)OC[C@H]1c1ccccc1 (stereo not given in full) | 0.161 and 0.111 | -5.93 (inactive) and -0.403 (inactive) | -0.793 (inactive) | 2.48 (inactive) and -0.682 (inactive) | -1.66 (inactive) and -0.836 (inactive) | -0.0296 and -0.175 | -0.0853 and 0.0807 | 0.419 and -0.479 | 0.436 and 0.128 | 0.713 and 1.03 | 1.75 (inactive) and 0.239 (inactive) | -0.021 and -0.0536 | 4.02 (inactive) and 1.57 (inactive) | 0.277 (inactive) and 0.538 (inactive) | 0.244 (inactive) and 0.713 (inactive) | -0.947 (inactive) and 0.377 (inactive) | 4.14 and -0.153 | 0.353 (inactive) and 1.86 (inactive) | 0.0869 (inactive) and 0.344 (inactive) | 0.189 and 0.518 |
| Cc1ccc(S(=O)(=O)N[C@@H]2COC(=O)CC=C[C@@H](C)[C@@H]3C=C[C@H](O)[C@@H](COC(=O)CC=C[C@H]2C)O3)cc1 | -0.0379 and -0.0821 | -0.0259 (inactive) and -3.11 (inactive) | -0.356 (inactive) and -2.59 (inactive) | -0.384 (inactive) and -0.478 (inactive) | -0.419 (inactive) and -0.201 (inactive) | -0.298 and 0.657 | -0.111 and -0.157 | 0.815 and 0.176 | 0.665 and 0.263 | 1.43 and 0.631 | -0.134 (inactive) and -0.835 (inactive) | -0.217 and 0.0658 | -0.178 (inactive) and -0.723 (inactive) | -0.377 (inactive) and -1.3 (inactive) | -0.603 (inactive) and 1.03 (inactive) | 0.035 (inactive) and -1.47 (inactive) | 0.116 and 1.08 | -2.15 (inactive) and -1.22 (inactive) | 0.427 (inactive) and -1.36 (inactive) | 0.353 and -2.6 |
| CCC[C@@H]1C[C@@]1(CCC)[C@@H](NC(=O)c1ccc(-c2ccccc2)cc1)c1cccc(Cl)c1 | 0.585 and -0.0434 | -2.34 (inactive) and -1.18 (inactive) | -0.439 (inactive) and -0.623 (inactive) | 0.394 (inactive) and -0.568 (inactive) | 0.0069 (inactive) and -0.151 (inactive) | -0.475 and 0.378 | 1.13 and -0.0011 | 0.286 and -0.411 | 0.322 and 0.104 | -0.032 and -0.684 | -2.52 (inactive) and -0.473 (inactive) | 2.19 and 0.345 | 2.33 (inactive) and 6.65 (inactive) | 0.011 (inactive) and 0.853 (inactive) | 0.364 (inactive) and 0.0717 (inactive) | 0.446 (inactive) and 0.691 (inactive) | -0.366 and -0.0422 | -1.8 (inactive) and -1.74 (inactive) | -2.39 (inactive) and -5.23 (inactive) | -1.31 and -1.93 |
| C=CCN(CCCCC)C(=O)C1N(C(C)(C)CO)C(=O)C2C(C(=O)O)C3C=CC21O3 (stereo not given) | -0.912 and -0.258 | 0.879 (inactive) and 1.06 (inactive) | 1.13 (inactive) and 1.98 (inactive) | -0.0737 (inactive) and -0.484 (inactive) | -0.0682 (inactive) and 0.563 (inactive) | -1.6 and -1.67 | -0.213 and -0.0791 | -3.01 and -1.59 | -2.24 and -1.18 | -0.99 and -0.61 | -0.548 (inactive) and -0.511 (inactive) | -0.717 and -0.18 | -0.632 (inactive) and -0.588 (inactive) | -0.042 (inactive) and -0.318 (inactive) | -0.694 (inactive) and -1.04 (inactive) | -0.281 (inactive) and -0.646 (inactive) | 0.0495 and 2.08 | 1.02 (inactive) and 0.298 (inactive) | -0.188 (inactive) and -0.0857 (inactive) | 0.101 and 0.407 |
| COC(=O)C1=C(C)N(Cc2ccccc2)[C@]23O[C@](C(=O)OC)(C(=O)N2[C@@H]1c1ccccc1)[C@H]1C(=O)N(c2ccccc2)C(=O)[C@H]13 | 0.115 and 0.0304 | -0.123 (inactive) and -0.532 (inactive) | -1.18 (inactive) | -0.165 (inactive) and 0.472 (inactive) | -1.65 (inactive) and -0.623 (inactive) | 0.32 and 0.436 | 0.201 and -0.0552 | 0.718 and 0.667 | 0.476 and 0.211 | 0.833 and 1.14 | -0.371 (inactive) and 0.644 (inactive) | -0.139 and -0.0046 | 0.729 (inactive) and 0.997 (inactive) | 0.626 (inactive) and -1.04 (inactive) | 1.17 (inactive) and 2.21 (inactive) | -0.0207 (inactive) and -1.23 (inactive) | -0.103 and 0.506 | 0.983 (inactive) and 0.108 (inactive) | 0.632 (inactive) and 1.27 (inactive) | 1.07 and 0.999 |
